Positions count from the first letter of the chain named. Over roughly 24,000 sequences, “enrichment r” has its median near 0.99; the highest 2% begin near 3.7. Shown is part of a subset that was picked to be rich in the highest values.

Sequences and labels used below:
B1: 33187691_33187811_5116_3pUTR_ENSG00000170275_ENST00000320954|human|control|control (ssRNA)
RNA: GGGAGUUCUACAGUCCGACGAUCGCCUGCAGAACCAAACAGCAACCACUGAGCUCCAUGCUGAUGGGUCAAAGGACAAGCAAGGCAUCUUAGAGCAGGCCUGGAAGCUCCCACAAAGCUUACAAAUGUGUUUGUUUUUUCGAACAACAGAGGAUUGAGCAUCA
B2: chr6:38652254:38652255:-_ENSG00000124767_ENST00000373365|hu_hu|hu_hu_hu_mus_False|18_18 (ssRNA)
RNA: GGGAGUUCUACAGUCCGACGAUCCGAGAACUUCAUAGCAGGGAAGUCAAGCUUCUGCAGGAGGGUCAGUCCAAGAACCCUCGUAUAAAAAUCCAGGGACUUCUUAGGAUCCUUAAUUCGUAGCAUGGUUUGCUGCAGUAGAAACAACAGAGGAUUGAGCAUCA
B3: chr2:43450610:43450611:-_ENSG00000152518_ENST00000282388|hu_hu|motif|central (ssRNA)
RNA: GGGAGUUCUACAGUCCGACGAUCAGUUAAAUAGUUUUCAUAUUGAGUUGUGGUGCAGUGGUGCGAAUCAACUCAAAACAGCGGAAAAUUCAGCAGUUAUUCUCCAACAAUUACAAAGUAAGCUCUGCGCAAGGCUUCCAGAGGCAACAGAGGAUUGAGCAUCA
B4: chr17:36096658:36096659:-_ENSMUSG00000038762_ENSMUST00000043757|mus_mus|FALSE|FALSE (ssRNA)
RNA: GGGAGUUCUACAGUCCGACGAUCCUGCUUCUCGUACUGCUUUAGCAGCUCUUUCUGCUUCUGCUGGUACAUCUUCUUGAAGGUCAUGUAAUUGCCCCUGUAGUAAUGGAGCCGCUGGGUGUCCAGGUGGAUGAUAUCAGUGCACAACAGAGGAUUGAGCAUCA
B5: chrX:71549400:71549401:+_ENSMUSG00000019087_ENSMUST00000019231|mus_hu|mus_mus_mus_hu_False|28_98 (ssRNA)
RNA: GGGAGUUCUACAGUCCGACGAUCGCAGUAGGAAGAGCAAACCUUUCCAGUCCAGUGCGCUGCAGGGUGGGAAAGCAACAACACGGACACCGUCCCACCCUCAACCCUCUCAGGUGUACAGGGUCACACAAUCUGGGUCAAAGACAACAGAGGAUUGAGCAUCA
B6: chr13:100193180:100193181:-_ENSMUSG00000052727_ENSMUST00000064762|mus_mus|FALSE|FALSE (ssRNA)
RNA: GGGAGUUCUACAGUCCGACGAUCAUAAUAUAAAGGCUAAAUAAAUUUAAGUUGGAAAACUGGAAGAUAACUCCAUCUUCUAUGAAAGAAAAGUCAACCAGAGGUCUGGAUUUGGCAAGAAGGCUAGAAAUUGUUUCUCUUCACCAACAGAGGAUUGAGCAUCA
B7: chr4:11091628:11091629:+_ENSMUSG00000028211_ENSMUST00000029865|mus_mus|motif|central (ssRNA)
RNA: GGGAGUUCUACAGUCCGACGAUCUUCUUUCUCACUGAAUUCUGGUUCUUGGCUGGAAGAAGUAGUGACUUCGCCGGCAAACAUUUUAUUCAGUCUCUGAAACAUUGUUAAGGCAAGAUUGAGAUUUUGGCUAGAUAUCUUUAUCAACAGAGGAUUGAGCAUCA
B8: chr13:100193180:100193181:-_ENSMUSG00000052727_ENSMUST00000064762|mus_mus|motif|central (ssRNA)
RNA: B6 RNA with U80G, A81G
B9: chr1:182797045:182797046:+_ENSMUSG00000038806_ENSMUST00000038091|mus_hu|FALSE|FALSE (ssRNA)
RNA: GGGAGUUCUACAGUCCGACGAUCAGACUCAAGCUAAAUAGAAGAAAGAAAAUAACAGAAAUUAAUUAUAUAAACAAUUGAGAAAAAUAAAACCAAAGGUUGGUUCUUUAAAAGUUAUAUCGUCGGCCAGGCACGGUGGCUCACCAACAGAGGAUUGAGCAUCA
B10: chr17:65337090:65337091:-_ENSG00000197170_ENST00000584008|hu_hu|FALSE|FALSE (ssRNA)
RNA: GGGAGUUCUACAGUCCGACGAUCACCAGUCAUUUAAUAAAUUAUUUGGAUCCUUGGGUCUCUGGAAGUUGAUAAUUCCUGCUAAUCUGUCUACUUUAGCAAAGAUGGUCUUGUUAACUACUAGAUUUGAGAGAAAGGCUUCGGCAACAGAGGAUUGAGCAUCA
B11: 134340332_134340452_1702_CDS_ENSG00000130723_ENST00000357304|human|control|control (ssRNA)
RNA: GGGAGUUCUACAGUCCGACGAUCAGGGCCGUUUUCCUGGGGAGAUGCCUUCUCAGCACUUGGAGACCAGGGCACUUCCUUCUCUGCCUGCUUCCGGGCCUCACCUGCCUUUCGUGCCUGCUUACACUUCUGGUCCAGCUGCUUCAACAGAGGAUUGAGCAUCA
B12: 79156280_79159801_5654_CDS_ENSMUSG00000039414_ENSMUST00000097281|mouse|control|control (ssRNA)
RNA: GGGAGUUCUACAGUCCGACGAUCACUGCUGGCAGACCACAGGAAGAGCGCAAUGGCUGUGAGUGUGCUCACUUCGUCAGGUGCGGGCAUACAGUCAUCUGGUUGAGAAUAUUCCAGGAUGCAGGCAAGGGUGCUCCGGAUUAGCAACAGAGGAUUGAGCAUCA
B13: chr10:40656395:40656396:+_ENSMUSG00000019831_ENSMUST00000105509|mus_mus|FALSE|FALSE (ssRNA)
RNA: GGGAGUUCUACAGUCCGACGAUCUUGUGAUGGAGGAGAUGGAGGCAUUAAUGGAGCAUGGGGACCCGGGGCAGUAGAUGGUGCUGGAUGGAGCCCAGAGGGAGGAUGAGCAAGAGCUGCAACUGCGACAGGAGAUGAUGGCCGCAACAGAGGAUUGAGCAUCA
B14: chr4:144460044:144460045:+_ENSG00000153147_ENST00000283131|hu_mus|hu_hu_hu_mus_False|8_68 (ssRNA)
RNA: GGGAGUUCUACAGUCCGACGAUCACGGUCCAUAGCCUGAAGAUCAACUUGCGGAUUCCAAUCUGAGUCAUACAAAAUGACUACAUCAGCAGUUGCAAGAUUGAUGCCCAGACCACCAGCACGUGUGCUUAACAUGAAUACAAACAACAGAGGAUUGAGCAUCA

This assay addresses T1, UNK ZnF1-3 (human, UniProt Q9C0B0 31-174).
T1 sequence: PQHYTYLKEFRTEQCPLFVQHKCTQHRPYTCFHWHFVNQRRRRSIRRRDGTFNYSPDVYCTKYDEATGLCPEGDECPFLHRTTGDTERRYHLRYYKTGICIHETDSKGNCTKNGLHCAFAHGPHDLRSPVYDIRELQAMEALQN
Description: nsRBNS (natural sequence RNA bind-n-seq); RBNS binding buffer (assumed for nsRBNS): 25 mM Tris pH 7.5, 150 mM KCl, 3 mM MgCl2, 0.01% Triton X-100, 500 ug/ml BSA, 20 U/ml SUPERase-In, 4 C; UNK is unkempt and MSI1 is Musashi-1; names of the RNAs are library labels; protein concentration not given here; high values mean tight binding.
Take B1: the binding signal was 1.65 enrichment R.

In turn, B2 showed a binding signal of 0.56 enrichment R.

Consider B3, for which the binding signal was 1.75 enrichment R.

B4: the binding signal was 0.639 enrichment R.

In the case of B5, the binding signal worked out at 0.931 enrichment R.

On to B6, for which the binding signal came out at 3.86 enrichment R.

Turning to B7, the binding signal came to 0.789 enrichment R.

With B8, the binding signal is 6.8 enrichment R.

The molecule B9 came in with a binding signal of 14.2 enrichment R.

In the case of B10, the binding signal is 1.44 enrichment R.

B11: the binding signal turned out to be 0.675 enrichment R.

B12: the binding signal turned out to be 1.35 enrichment R.

With B13, the binding signal came to 3.38 enrichment R.

B14: the binding signal was determined as 0.925 enrichment R.
